Data on 31 molecules can be found in PubChem BioAssay.

The target in the first experiment is Dickkopf-related protein 1 (Homo sapiens) (UniProt O94907). Put plainly: DKK1 binders on small-molecule microarrays, primary screen, biochemical, small-molecule microarray, 635 nm fluorescence scan (AID 1106).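 Note: score merges emission near 667 nm with signal to noise over three replicate slides.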 Conditions: DKK1 binding, higher = more signal.
Sequence of Dickkopf-related protein 1 (Homo sapiens) (O94907 whole entry, looked up): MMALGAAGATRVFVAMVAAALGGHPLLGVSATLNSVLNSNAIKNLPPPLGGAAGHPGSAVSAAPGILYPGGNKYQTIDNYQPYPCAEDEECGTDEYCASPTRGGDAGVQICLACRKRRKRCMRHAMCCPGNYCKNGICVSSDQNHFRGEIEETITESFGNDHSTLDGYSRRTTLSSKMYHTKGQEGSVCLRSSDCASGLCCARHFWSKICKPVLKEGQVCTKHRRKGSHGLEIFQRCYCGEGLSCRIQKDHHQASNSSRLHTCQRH
Consider `C=CCN1C(=O)[C@]2(Cc3ccccc31)N=C(c1ccc(OCCCO)cc1)O[C@@H]2c1ccccc1`, for which the composite z-score turned out to be 0.998.

On to `CCCC[C@H]1OB(O)C[C@H]2C1=C(C)Cn1c(=O)n(-c3ccccc3)c(=O)n12`, for which the composite z-score was determined as 0.779.

On to `CCN(CC)c1ccc(N2CC=CC34O[C@@H]5C=CCOC(=O)[C@@H]5[C@H]3C(=O)N(CCCCCO)[C@@H]4C2=O)cc1` (stereo partly specified), for which the composite z-score was -0.413.

`C#C[C@H]1Oc2ccccc2S(=O)(=O)N2CCC[C@@H]12`: the composite z-score is 1.29.

With `O=C1C[C@@](C(=O)O)(c2ccc([N+](=O)[O-])cc2)[C@@H](c2ccc(CO)cc2I)N1CC12CC3CC(CC(C3)C1)C2`, the composite z-score was -1.1.

In turn, `CCOC(=O)N1C(c2ccc(OCCCO)cc2)=NC(C(=O)OC)N1C(=O)OCC` (stereo unspecified) displayed a composite z-score of 0.471.

In another experiment the test system is Inhibin beta A chain (activin A). As to the kind of experiment: INHBA (activin A) binders on microarrays, primary screen, biochemical, small-molecule microarray, 635 nm fluorescence scan (AID 1107).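 Note: mouse activin A protein probed at 4.33 µg/mL on printed slides; score merges bound-protein fluorescence near 667 nm with spot signal-to-noise.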 Conditions: small-molecule microarray binding, higher = more signal.
Take `C=C(CCCC)C(=O)CC[C@@H](OC(=O)c1ccccc1-c1ccccc1C(=O)O)c1ccc(CO)o1`: the composite z-score came out at 1.01.

For `O=C1c2ccccc2[C@](Cc2ccccc2I)(C(=O)O)[C@H](c2ccc(CO)cc2)N1Cc1ccccc1C(F)(F)F`, the composite z-score worked out at 0.353.

`O[C@@H](Cc1ccccc1)[C@@H](/C=C/c1ccccc1)NCc1ccccc1Br` came in with a composite z-score of 0.52.

In the case of `O=C(NCc1ccccc1)[C@@H]1c2ccccc2C(=O)N(Cc2cc(F)cc(C(F)(F)F)c2)[C@H]1c1ccc(CO)cc1`, the composite z-score came out at 0.517.

Molecule `CCCCN1CC=CC23O[C@@H]4/C=C\CCCOC(=O)C4[C@H]2C(=O)N(C(C)CO)[C@@H]3C1=O` (stereo partly specified) returned a composite z-score of 0.788.

Take `CC(C)C(CO)N1C(=O)[C@@H]2[C@H]3C(=O)OCC=C[C@H]3OC23C=CCN(c2ccc4ccccc4c2)C(=O)[C@@H]13` (stereo partly specified): the composite z-score was -0.141.

In the case of `C=C(/C(=C/C[C@@H](OC(=O)c1ccncc1)c1ccc(CO)o1)c1cc(C(=O)OC)ccc1OC)C(C)C`, the composite z-score was -0.0326.

The molecule `C=CC[C@@]1(C(=O)OC)N=C(c2ccc(OCCCO)cc2)O[C@@H]1c1ccccc1CN=[N+]=[N-]` came in with a composite z-score of 1.15.

As to `[N-]=[N+]=Nc1ccccc1[C@H]1OC(c2ccc(OCCCO)cc2)=N[C@@]1(CCS(=O)(=O)c1ccccc1)C(=O)N1CCOCC1`, the composite z-score worked out at 0.891.

On to `C=CCN1C(=O)[C@@]2(O[C@@H](CCO)[C@H]([Si](C)(C)c3ccc(OC)cc3)[C@H]2C)c2cc(N3C(=O)COc4ccccc43)ccc21`, for which the composite z-score was -0.145.

Regarding `CCCC[C@H]1OB(O)C[C@H]2C1=C(COc1ccccc1)C[C@H]1C(=O)N(Cc3ccccc3)C(=O)[C@H]12`, the composite z-score turned out to be 0.78.

The molecule `C#C[C@H](O[Si](C#CCCCCCC)(C(C)C)C(C)C)c1ccccc1` came in with a composite z-score of 0.168.

`C=CCNC(=O)[C@H]1[C@@H]2C(=O)O[C@@H](c3ccccc3)[C@@H](c3ccccc3)N2[C@@H](c2ccc(O)cc2)[C@]12C(=O)Nc1ccc(C#Cc3ccc(OC)cc3)cc12`: the composite z-score was -0.13.

As for `[N-]=[N+]=NCc1ccccc1C[C@@]1(C(=O)NCc2ccccc2)N=C(c2ccc(OCCCO)cc2)O[C@@H]1c1ccccc1CN=[N+]=[N-]`, the composite z-score stood at 0.123.

The molecule `C[N+](C)(C)CCCC[C@@H]1NC(=O)[C@H]2C[C@@H](C(=O)O)[C@@H](c3cccc(OCCO)c3)N2C1=O` had a composite z-score of 1.47.

`C=CCN1Cc2ccccc2C[C@@]2(COC(c3ccc(OCCCO)cc3)=N2)C1=O` gave a composite z-score of 1.59.

`[N-]=[N+]=NCc1ccccc1C[C@]1(C(N)=O)N=C(c2ccc(OCCCO)cc2)O[C@H]1c1ccccc1N=[N+]=[N-]` displayed a composite z-score of 1.45.

In turn, `CC(C)N1C(=O)c2ccccc2[C@](C)(C(=O)NCCCN(C)C)[C@@H]1c1ccc(CO)cc1` had a composite z-score of 0.814.

Consider `COCCOC(=O)N1C(=O)[C@@]2(c3ccccc31)[C@H](C(=O)N1CCCCCCC1)[C@H]1C(=O)O[C@H](c3ccccc3)[C@H](c3ccccc3)N1[C@@H]2c1ccccc1OCCO`, for which the composite z-score was determined as 2.02.

In turn, `C=C(COC)C(=O)CC[C@@H](OC(=O)c1ccccc1-c1ccccc1C(=O)O)c1ccc(CO)o1` gave a composite z-score of 0.466.

`COCCn1c(C(=O)N2CCCC2)cc2c1C[C@H]1CN(C(=O)c3ccccc3)[C@@](Cc3ccc(OC)cc3)(C(=O)OC)[C@@H]21`: the composite z-score was determined as 1.06.

Molecule `COc1ccc([Si](C)(C)[C@H]2[C@H](CC(=O)N3CCC[C@H]3CO)O[C@@]3(C(=O)N(c4ccccc4)c4ccccc43)[C@@H]2C)cc1` returned a composite z-score of 0.581.

As for `C=CCC(OC(C)=O)[C@@H]1[C@@H](N(Cc2cc3ccccc3o2)C(=O)c2ccc(-c3ccccc3)cc2)c2cc(OCCCO)ccc2N1C(=O)Cc1ccc2ccccc2c1` (stereo partly specified), the composite z-score was 1.2.

As to `C/C=C/[C@H](CCn1cc([C@H](O)c2ccccc2)nn1)[Si](C)(C)c1ccc(OC)cc1`, the composite z-score was -0.343.

Regarding `CCCC[C@@H]1C[C@H]1[C@@H](NC(=O)c1ccccc1)c1ccccc1`, the composite z-score was 0.582.
